Assay [1] is described as follows: Cell Viability - BJ (AID 421; calls by dose curve;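 further: potency means the concentration at half of the fitted maximal effect; cells exposed to compound for 40 hours at 37 °C before readout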). Conditions: BJ fibroblast viability, qHTS. Put shortly: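 Cytotoxicity in human BJ foreskin fibroblasts is scored as loss of cellular ATP after a 40-hour exposure, measured by luciferase luminescence. Controls are DMSO and 100 uM tamoxifen.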
Assay [2] can be described thus: Cell Viability - HepG2 (AID 433; calls by dose curve;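 further: potency means the concentration at half of the fitted maximal effect; potency for ATP loss meaning cytotoxicity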). As to conditions: qHTS. Summed up: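 In this qHTS format, a 40 h, 37 °C compound incubation of HepG2 cells in complete medium precedes a 20 min CellTiter-Glo step at room temperature. Tamoxifen and doxorubicin serve as positive controls; Hill-equation fits yield AC50.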
Assay [3] in a line: Cell Viability - NIH 3T3 (AID 541).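 Further: plate controls were DMSO alone for no effect and tamoxifen positive control for full effect; nearly all actives have a fitted effect of over 25% in size.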 As to conditions: NIH 3T3 cell viability, qHTS; activity change, negative = cytotoxicity: at 92.2 µM (top of the series). Put shortly:
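AC50 values reflect concentration-dependent loss of intracellular ATP in NIH 3T3 cells after 40 hr treatment in complete culture medium, quantified by luciferase-based luminescence.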

A short description of assay [4]: Cell Viability - HUV-EC-C (AID 542). Further: nearly all actives have a fitted effect of over 35% in size. Further: potency means the concentration at half of the fitted maximal effect. On activity change, negative = cytotoxicity: on the % scale 0 is the no-effect control and ±100 the full control effect. As to conditions: HUV-EC-C endothelial cell viability, qHTS; series mostly up to 92.2 µM. Summed up:
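Decrease in cellular ATP, quantified by luciferase luminescence, reflects toxicity in normal human vascular endothelial HUV-EC-C cells given compound for 40 hr in complete culture medium. Values are AC50s from concentration-response curves.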

The nature of assay [5]: Cell Viability - Renal Proximal Tubule (AID 545). Further: nearly all actives have a fitted effect of over 40% in size. Conditions: renal proximal tubule cells viability, at 91.7 µM (top of the series). Put shortly:
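In this qHTS format, normal rat kidney-derived proximal tubule cells in complete culture medium receive compound titrations, then sit 40 hours at 37 °C before luciferase-based ATP quantitation; potency is reported as AC50 from concentration-response curves.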

Assay [6] can be described thus: Cellular Toxicity (caspase-3) HepG2 (AID 654).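 Further: cells exposed to compound for 16 hours before reading.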 Conditions: HepG2 caspase-3 activation, luminescence, 0% = DMSO only, 100% = tamoxifen; series mostly up to 92.2 µM. Summed up: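 qHTS, HepG2, 1500 cells/well, complete medium; cpd 16 h 37 °C; Caspase-Glo 3/7, 20 min RT; lum. Norm: DMSO vs 100 uM tamoxifen; AC50 Hill fit.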
The nature of assay [7]: Cellular Toxicity (caspase-3) HUV-EC-C (AID 656). Conditions: HUV-EC-C cells, caspase-3 activation (apoptosis), vehicle = 0, 100 µM tamoxifen = 100%; series mostly up to 92.2 µM. Put shortly: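 Concentration-dependent caspase 3/7 induction was assessed in HUV-EC-C cells exposed for 16 hours. Data scaled between DMSO and tamoxifen (100 uM) controls.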
Assay [8] is described as follows: Cellular Toxicity (caspase-3) SHSY5Y (AID 657). As to conditions: SH-SY5Y caspase-3 activation, DMSO zero, 10 µM staurosporine = 100%; series mostly up to 91.7 µM. Summed up:
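Readout: caspase-cleaved peptide-aminoluciferin substrate driving luciferase light in SH-SY5Y neuroblastoma cells after 16 h treatment. Response normalized to DMSO and 10 uM staurosporine controls.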

Assay [9] in a line: Cellular Toxicity (caspase-3) BJ (AID 658). As to conditions: BJ fibroblasts, luminescence, normalized: DMSO 0%, staurosporine 100%; series mostly up to 91.7 µM. Put shortly:
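Readout: Caspase-Glo 3/7 luminescence increase in BJ cells after 16 hr treatment at 37 °C. Staurosporine and tamoxifen served as positive controls; AC50 values came from Hill modelling of data normalized to DMSO and 10 uM staurosporine.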

Assay [10] in a line: Cellular Toxicity (caspase-3) MRC-5 (AID 659). Conditions: MRC-5 cells, luminescence, normalized: DMSO 0%, 10 µM staurosporine 100%; series mostly up to 91.7 µM. Put shortly: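 Concentration-dependent caspase 3/7 activation is measured in human normal lung fibroblasts (MRC-5) following 16-hour treatment. AC50 values come from standard Hill-equation modeling of luminescence normalized to DMSO and 10 uM staurosporine.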

The nature of assay [11]: Cellular Toxicity (caspase-3) SK-N-SH (AID 661). Conditions: SK-N-SH caspase-3 activation, qHTS, DMSO as zero, staurosporine as full; series mostly up to 91.7 µM. Put shortly:
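Caspase 3/7 activation is measured as a luminescence increase from aminoluciferin released by substrate cleavage in SK-N-SH cells after 16 hr compound treatment; values are AC50 from concentration-response curves.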

Assay [12] in a line: Cellular Toxicity (caspase-3) H-4-II-E (AID 663).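 Further: cells exposed to compound for 16 hr before readout.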 Conditions: H-4-II-E rat hepatoma, scaled: DMSO 0%, 100 µM tamoxifen 100%; series mostly up to 92.2 µM. Put shortly:
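Apoptosis induction is scored as increased luminescence from caspase 3/7 substrate cleavage in rat hepatoma H-4-II-E cells exposed to compound for 16 hr. Activity is scaled between DMSO and 100 uM tamoxifen.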

A short description of assay [13]: Cellular Toxicity (caspase-3) NIH 3T3 (AID 666).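 Further: caspase signal read after 16 h compound exposure; 0% = DMSO basal and 100% = 100 µM tamoxifen stimulation.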 Conditions: NIH 3T3 caspase-3 activation, apoptosis/toxicity, 0% DMSO, 100% is 100 µM tamoxifen; series mostly up to 92.2 µM. Summed up: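 Concentration-response qHTS in NIH 3T3 mouse fibroblasts scores caspase-3/7 activation as rising luminescence after 16 hr compound exposure. Signals are scaled between DMSO-only and 100 uM tamoxifen.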

The nature of assay [14]: Cell Viability - LYMP2-025 (AID 976).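 Further: cells exposed to compound for 24 h at 37 °C.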 Further: potency means the concentration at half of the fitted maximal effect.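 On activity change, negative = cytotoxicity: plate controls were DMSO only for no effect and tetraoctylammonium bromide control for full effect.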 As to conditions: LYMP2-025 lymphoblastoid cell viability; series mostly up to 92.2 µM. Summed up:
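In qHTS format, LYMP2-025 lymphoblastoid cells in complete culture medium received compound for 24 hr; ATP-based CellTiter-Glo signal gave viability, with AC50 derived by Hill equation.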

Assay [15] has as its target Voltage-gated inwardly rectifying potassium channel KCNH2 (Homo sapiens) (UniProt Q12809). As to the kind of experiment: qHTS Assay for Small Molecule Inhibitors of the Human hERG Channel Activity (AID 588834).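 Further: lower thallium flux fluorescence means stronger hERG block; nearly all actives have a fitted effect of over 50% in size.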 Further: potency means the concentration at half of the fitted maximal effect. As to conditions: U2OS BacMam hERG, FluxOR thallium flux fluorescence; series mostly up to 92.2 µM. Put shortly:
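Blockade is seen as reduced FluxOR thallium-flux fluorescence in U2OS cells expressing hERG from a BacMam construct, in Opti-MEM with 2% FCS. Concentration-response data fitted to the Hill equation for AC50.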

Assay [16] concerns the target Tumor necrosis factor (Homo sapiens) (UniProt P01375). As to the kind of experiment: qHTS assay to identify small molecules that stimulate Tumor Necrosis Factor-alpha (TNF-alpha) secretion (AID 651757; active means well fitted curve in the direction sought with a large enough effect in the signal ratio; the % refers to the signal ratio; further: 0% is about no effect). As to conditions: Human cells, HTRF 665/615 ratio; series mostly up to 92.2 µM. Summed up: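 Secreted TNF-alpha from compound-treated THP-1 cells (17 hrs, 37 C) was quantified with a homogeneous time-resolved fluorescence antibody assay.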

Assay [17] in a line: qHTS assay for small molecule agonists of the antioxidant response element (ARE) signaling pathway measured by Nrf2-dependant transcriptional activity - cell viability counter screen (AID 720653; active means well fitted curve in the direction sought with a large enough effect in the repeat runs; an effect the other way counts as inactive or inconclusive; further: on the % scale 0 is the no-effect control and ±100 the full control effect). As to conditions: ARE-bla HepG2 viability, CellTiter-Glo ATP luminescence, 16 h; hits give low values. Summed up: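 Cytotoxicity counter screen: intracellular ATP quantified by CellTiter-Glo luminescence in the same ARE-bla HepG2 plates, after 16 h compound exposure and a 2 h beta-lactamase substrate step.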

Assay [18] can be described thus: qHTS assay for cell viability of HEK293 cells (AID 743288). Further: on the % scale 0 is the no-effect control and ±100 the full control effect; nearly all actives have a fitted effect of over 50% in size. Conditions: ATP luminescence (CellTiter-Glo), 18 h; max response: hits give low values. Summed up:
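Luminescent ATP quantitation served as the viability read-out. Cells (parental HEK293, 2,000/well) received compounds after at least 5 h at 37 C and were exposed for 18 h before a 30 min room-temperature reagent step.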

A short description of assay [19]: qHTS assay for cell viability of the p53RE-bla HCT-116 cell line (AID 743292). Further: on the % scale 0 is the no-effect control and ±100 the full control effect; nearly all actives have a fitted effect of over 55% in size. Conditions: p53RE-bla HCT-116 viability, ATP luminescence, 16 h; series mostly up to 95 µM. Put shortly: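 Compound-exposed HCT-116 (p53RE-bla) cells, 4,000 per well, were kept 16 h at 37 C following a 5 h preincubation. Cell number was estimated from total ATP by CellTiter-Glo luminescence read after 30 min at room temperature.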

The subject of the next assay is 7G8. As to the kind of experiment: qHTS profiling for inhibitors of Plasmodium falciparum proliferation (AID 504749).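 Further: 0% = DMSO vehicle and full inhibition = artemisinin control; nearly all actives have a fitted effect of over 60% in size.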 Conditions: P. falciparum in erythrocytes, SYBR Green DNA, 72 h; series mostly up to 12.8 µM. Put shortly: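 Three-day growth assay of blood-stage parasites in erythrocytes (0.3% parasitemia, 2.5% hematocrit) at 37 C, 5% CO2, quantified by SYBR Green DNA staining after overnight detergent lysis.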

The mark [20] stands for this setting: primary cells of rat origin unless noted.

Values joined by “and” are separate entries in the source; they are usually repeats but may differ in a detail not shown here. Equal entries are not always repeated. Unmarked numbers belong to inactive results. Records with an inconclusive call do not appear. Active and inactive are the calls of the source. Unless noted, the call rests on the fitted dose curve; in most records, active means well fitted curve in the direction sought with a large enough effect; inconclusive means small, poorly fitted or top-dose-only effect, or another doubt; inactive means no such curve, though single readings can be large; an effect the other way counts as inactive or inconclusive.

Sequence of Voltage-gated inwardly rectifying potassium channel KCNH2 (Homo sapiens) (Q12809 whole entry, looked up): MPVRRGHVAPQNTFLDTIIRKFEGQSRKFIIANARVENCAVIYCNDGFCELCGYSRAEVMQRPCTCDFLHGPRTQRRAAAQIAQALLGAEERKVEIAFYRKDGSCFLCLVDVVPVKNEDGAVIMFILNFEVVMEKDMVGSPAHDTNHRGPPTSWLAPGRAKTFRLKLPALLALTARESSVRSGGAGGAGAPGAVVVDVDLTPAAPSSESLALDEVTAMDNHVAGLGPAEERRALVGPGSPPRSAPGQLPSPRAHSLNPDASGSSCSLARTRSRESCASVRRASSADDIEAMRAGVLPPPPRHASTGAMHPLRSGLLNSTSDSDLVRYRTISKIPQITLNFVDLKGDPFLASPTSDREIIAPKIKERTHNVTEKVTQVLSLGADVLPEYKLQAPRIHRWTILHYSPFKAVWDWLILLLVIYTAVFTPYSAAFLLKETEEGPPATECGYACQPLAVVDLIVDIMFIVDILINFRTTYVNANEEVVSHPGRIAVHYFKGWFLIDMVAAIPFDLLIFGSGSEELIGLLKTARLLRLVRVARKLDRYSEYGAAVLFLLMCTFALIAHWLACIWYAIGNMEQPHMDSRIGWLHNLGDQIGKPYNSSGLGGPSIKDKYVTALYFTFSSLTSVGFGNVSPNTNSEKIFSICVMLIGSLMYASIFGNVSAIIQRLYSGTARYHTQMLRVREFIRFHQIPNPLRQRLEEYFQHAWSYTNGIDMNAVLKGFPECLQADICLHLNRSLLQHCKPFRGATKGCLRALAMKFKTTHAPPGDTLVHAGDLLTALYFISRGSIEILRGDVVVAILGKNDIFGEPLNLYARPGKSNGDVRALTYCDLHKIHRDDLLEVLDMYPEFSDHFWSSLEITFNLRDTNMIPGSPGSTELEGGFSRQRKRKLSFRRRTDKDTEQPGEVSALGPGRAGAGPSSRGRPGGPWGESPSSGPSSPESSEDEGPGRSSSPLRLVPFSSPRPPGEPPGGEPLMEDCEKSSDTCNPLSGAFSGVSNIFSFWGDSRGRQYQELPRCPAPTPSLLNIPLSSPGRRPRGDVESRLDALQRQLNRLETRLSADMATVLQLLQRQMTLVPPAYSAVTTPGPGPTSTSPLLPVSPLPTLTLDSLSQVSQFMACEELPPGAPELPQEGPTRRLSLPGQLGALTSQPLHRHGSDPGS
Sequence of Tumor necrosis factor (Homo sapiens) (P01375 whole entry, looked up): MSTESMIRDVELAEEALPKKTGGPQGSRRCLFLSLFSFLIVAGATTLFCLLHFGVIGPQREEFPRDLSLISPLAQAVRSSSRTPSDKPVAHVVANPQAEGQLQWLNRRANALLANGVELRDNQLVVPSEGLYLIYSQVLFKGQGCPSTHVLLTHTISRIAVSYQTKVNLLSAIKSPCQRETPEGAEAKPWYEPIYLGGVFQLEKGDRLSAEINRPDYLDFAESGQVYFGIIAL

Take `CNC(=O)O/N=C/C(C)(C)SC`: the Potency in assay [1] and in assay [2] was greater than 92 µM each time. For the same compound, the results for the activity change, negative = cytotoxicity in assay [3] and in assay [5] (setting [20]) were -9.42% and -3.02% [at 91.7 µM], respectively. The Potency result in assay [4], in assay [14], in assay [15] and in [19] was “inactive” throughout. For the same compound, the result in assay [6], in assay [7], in assay [8], in assay [9], in assay [10] and in [11] was inactive. Also, the compound was called inactive in assay [12], in assay [13] and in [16]. In addition, the max response in assay [17] was 2.17% and 5.56%; in [18], -1.1% and -12.4% and -2.16%.
With `CCOCN(C(=O)CCl)c1c(C)cccc1CC`, the Potency in assay [1] is 22.8 µM (active); in [4] it was 25.1 µM (active). Besides, the activity change, negative = cytotoxicity is -155% (active) in assay [3] and -103% (active) in [5] (setting [20]). The result in assay [6], in [7], in assay [8], in assay [9], in assay [10] and in assay [11] was inactive. Also, the compound was called inactive in assay [12], in assay [13] and in [16]. Also, the Potency result in assay [15] and in [19] was “inactive” each time. In addition, the max response was -15.8% and -13.8% in assay [17]; -18.2% and -18.7% in assay [18].
Regarding `O=C(O)COc1ccc(Cl)cc1Cl`, the Potency in [1] and in assay [2] was greater than 92 µM throughout. Besides, the activity change, negative = cytotoxicity in assay [3] is -11.4% and -12.3%; in assay [5] it was -12.8%; in assay [5] (primary cells of rat origin) it was -15.7%. Further, the Potency result in [4], in assay [14], in assay [15] and in assay [19] was “inactive” in each case. Moreover, the compound was classed as inactive in assay [6], in [7], in assay [8], in assay [9], in [10] and in assay [11]. Also, the outcome in [12], in [13] and in [16] was inactive. Moreover, the max response is -0.488% [middle of 4 runs] in [17] and 0.426% [middle of 4 runs] in [18].
Regarding `ClC1=C(Cl)C2(Cl)C3C4CC(C5OC45)C3C1(Cl)C2(Cl)Cl` (configuration not stated), the Potency in assay [1] was greater than 92 µM; in [2], greater than 92 µM; in [14] it was 50.1 µM (active); in assay [15] it was 35.5 µM (active). For the same compound, the activity change, negative = cytotoxicity is -20.8% in assay [3] and -5.71% [at 91.7 µM] in assay [5] (setting [20]). Further, the Potency result in [4] and in assay [19] was “inactive” throughout. For the same compound, the compound was classed as inactive in assay [6], in assay [7], in assay [8], in assay [9], in [10] and in assay [11]. The call in [12], in assay [13] and in assay [16] was inactive. For the same compound, the max response in [17] was -3.29%; in [18] it was -18.3%.
For `C[N+]1([O-])[C@@H]2CC(OC(=O)[C@@H](CO)c3ccccc3)C[C@@H]1[C@H]1O[C@H]12` (some centres not stated), in the assay with 7G8, the Potency result was “inactive”.
Take `C[C@H](N)[C@@H](O)c1ccccc1`: the Potency result in the assay on 7G8 is “inactive”.

The record behind these values is PubChem BioAssay (NCATS).
